# Data reported in PubChem BioAssay (NCI).
# This is part of a sample that, as a whole, favours compounds with a hit. Of some 83,000 tested, about 20% had one in any assay.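 Assay: single dose, 48 h. Readout: percent growth (0 = no net growth; negative = cell death). Active: <10.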 Values without a mark were called inactive. The source made the active and inactive calls.
# How the values were obtained:
# Experiment in all cases: NCI-60 one-dose screen, 48 h (100 = growth as untreated, 0 = no growth, -100 = all killed)
# Settings in all cases: 10 µM unless noted
# NCI-H23 lung = tested on: NCI-H23 lung
# NCI-H226 lung = tested on: NCI-H226 lung
# NCI-H322M lung = tested on: NCI-H322M lung
# HOP-62 NSCLC = tested on: HOP-62 NSCLC
# NCI-H460 lung = tested on: NCI-H460 lung
# HOP-92 NSCLC = tested on: HOP-92 NSCLC
# A549/ATCC NSCLC = tested on: A549/ATCC NSCLC
# 786-0 renal = tested on: 786-0 renal
# COLO 205 colon = tested on: COLO 205 colon
Compound,growth (NCI-H23 lung),growth (NCI-H226 lung),growth (NCI-H322M lung),growth (HOP-62 NSCLC),growth (NCI-H460 lung),growth (HOP-92 NSCLC),growth (A549/ATCC NSCLC),growth (786-0 renal),growth (COLO 205 colon)
COc1ccc2cc(C3=CC(=O)CCC3)ccc2c1,91.8%,55.5%,93.6%,112%,110%,83.5%,82.6%,90.5%,99.9%
Cc1cc(-c2ccccc2)cc(C)n1,103%,102%,105%,112%,112%,95.4%,92.7%,99%,120%
O=c1c2ccccc2c2nccn2c2cc(Cl)ccc12,72.6%,155%,129%,71.7%,101%,28.8%,71.7%,91.6%,112%
Cc1nn(-c2ccccc2)c2nc(N)c(C3=NCCO3)nc12,96.9%,93.6%,89.5%,81.2%,97.7%,43.6%,86.5%,99.7%,94.1%
COC(=O)C1=CCC(n2cnc3c(N)ncnc32)O1 (stereo unspecified),92%,87.5%,94.4%,94.3%,121%,89.9%,96.5%,107%,103%
CN1C(=O)C(C2=NN(C=O)C(c3ccc(F)cc3)C2)C(=O)N(C)C1=O (stereo unspecified),99%,85.2%,106%,84.4%,102%,91.7%,74.7%,100%,104%
c1ccc(Nc2ccc(Nc3nc(-c4ccccc4)nc4ccccc34)cc2)cc1,86.9%,81.2%,90.5%,79.8%,83.4%,134%,63.2%,65.7%,78.5%
CCOC(=O)c1cnc2c(C)cc(C)cc2c1NCCCN(C)C,35.2%,36.1%,20.9%,21.4%,10.1%,4.88% (active),1.69% (active),29.2%,17.4%
COc1cc(C(=O)/C=C/c2cccc(Nc3ccnc4cc(Cl)ccc34)c2)cc(OC)c1OC,11.1%,-18.7% (active),8.86% (active),-76.8% (active),4% (active),16.3%,-38.7% (active),-74.1% (active),-36.1% (active)
COCCOCCOCCOCCOc1ccc2c(c1)C(=O)c1nc3ncccc3c(=O)n1-2,-40.1% (active),-49.3% (active),-88% (active),-83% (active),-61.2% (active),-18.7% (active),-77.4% (active),-51.5% (active),-85.9% (active)
O=C(O)c1ccc2cccnc2c1O,8.65% (active),6.97% (active),12.4%,13.6%,6.87% (active),-29.3% (active),10.4%,7.02% (active),-70.9% (active)
[N-]=[N+]=NCc1ncc(-c2ccc(C(F)(F)F)cc2)c(NC2CCCCCC2)n1,66.1% [50 µM],80.9% [50 µM],89.5% [50 µM],87% [50 µM],58.4% [50 µM],64.5% [50 µM],59.4% [50 µM],68.7% [50 µM],87.2% [50 µM]
COC(=O)CC1=C(c2ccc([N+](=O)[O-])cc2)CCC1=O,100%,94%,115%,102%,103%,89.5%,94.7%,104%,98.2%
COc1cc(Cl)cc(-c2nn(-c3cccc(NC(=O)c4cc(C(F)(F)F)cc(C(F)(F)F)c4)c3)cc2-c2ccncc2)c1,72.1%,76%,80.3%,103%,40.9%,46.8%,43.5%,80.2%,88.7%
COc1cc(NC(=O)NCc2ccco2)ccc1-c1ccc(NC(=O)NCc2ccco2)cc1OC,49.4%,14.1%,49.5%,33.8%,35.8%,23%,34.6%,40.1%,64.9%
CCOc1cc(/C=C/C(=O)CC(=O)/C=C/c2ccc(OC(=O)CNc3nc4ccc(OC)cc4s3)c(OCC)c2)ccc1OC(=O)CNc1nc2ccc(OC)cc2s1,55.7%,64.5%,88.6%,63.9%,57.5%,90.9%,48.2%,32.2%,109%
O=c1c2c(=NCCCN3CCCC3)cc3c(=O)n(CCCN4CCCC4)c(=O)c4c(NCCCN5CCCC5)cc(c(O)n1CCCN1CCCC1)c2c4-3,-2.37% (active),-26.3% (active),-29.5% (active),-13.7% (active),-32.1% (active),0.433% (active),7.79% (active),-13.9% (active),-68.4% (active)
COc1ccc(-c2cc(-c3cccnc3)nc(S(=O)(=O)CC(=O)Nc3ccc(C)cc3)c2C#N)cc1OC,85%,94.2%,91.7%,96.8%,101%,76%,93.4%,87.9%,96.5%
Nc1nc2c(c(=O)[nH]1)C1(C(=O)Nc3ccccc31)c1c(nc(N)[nH]c1=O)N2,106%,91.5%,98.1%,101%,104%,96.2%,112%,108%,102%
Nc1ncnc2c1CN(Cc1ccccc1)CC2,98.3%,113%,117%,106%,107%,87.5%,90.3%,101%,115%
COc1cnc2c(c1)C(=O)c1c-2n(CCCNC(C)C)c(=O)c2cc(F)ccc12,-39.9% (active),-52.6% (active),-13.1% (active),-35.8% (active),-32% (active),-8.3% (active),-68.6% (active),-73% (active),-19.7% (active)
CC(=O)OCC(=O)[C@@]1(O)CC[C@H]2[C@@H]3CCC4=CC(=O)CC[C@]4(C)[C@@]3(F)[C@@H](O)C[C@@]21C,108%,68.8%,129%,109%,94%,66.9%,78.4%,116%,97.8%
c1ccc2nc(Cn3c[n+](Cc4ccc5ccccc5n4)c4ccccc43)ccc2c1,32%,37.1%,78.1%,53.8%,32.4%,-8.16% (active),54%,66.7%,6.96% (active)
COc1cccc(CCN2C(=O)CCC3=C2CCC3=O)c1,96.9%,97.4%,101%,102%,115%,86%,112%,97.6%,108%
c1ccc(-c2oc(-c3ccccc3)c3ccccc23)cc1,99.2%,104%,118%,98.2%,102%,78.7%,99%,101%,105%
C/C(=C\CCc1ccoc1)CC/C=C(\C)CCCN1CCOCC1,46.2%,70.6%,84.5%,69.1%,54.3%,57.4%,63.6%,69.4%,40.9%
Fc1ccccc1C1c2ccccc2-c2nccn21 (stereo unspecified),87%,88.1%,96.2%,98.4%,110%,61.8%,94.9%,89.7%,111%
CC(=O)[C@H]1CC[C@H]2[C@@H]3C[C@H](C)C4=CC(=O)CC[C@]4(C)[C@H]3C(=O)C[C@]12C,102%,104%,117%,99.1%,107%,85.3%,98.7%,112%,94.3%
Nc1nc2c(nnn2Cc2ccc(Cl)c(Cl)c2)c(=O)[nH]1,104%,96.5%,82.4%,90.4%,104%,75.5%,103%,97.3%,98.5%
